Experimental data reported in the supplement of paper PMC6555819.

Assays:
Assay in all cases: PBM binding z-score (relative to random genomic background probes); higher = stronger binding; sequences stand for … in GC…GCGATTGACAGCGTAGAATGAAGG
[1] = test system: FXR:RXRa (NR concentration 270 nM, RXRa partner concentration 90 nM)
Outline: (§1)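 Binding buffer was PBS pH 7.4 with 2% milk, 0.02% Triton X-100, 1 mM DTT, 0.2 mg/mL BSA and 0.4 mg/ml salmon testes DNA. In it, ligand-free nuclear receptor dimers were incubated 1 h on custom Agilent 4×180K protein-binding microarrays carrying double-stranded probes. Antibodies against each partner (one per run) detected binding, and z-scores were calculated against random background probes after regression normalization of scanned fluorescence.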

[2] = test system: LXRa:RXRa (NR concentration 270 nM, RXRa partner concentration 90 nM)
Outline: as §1

[3] = test system: LXRa homodimer (NR concentration 270 nM)
Outline: as §1

[4] = test system: LXRb:RXRa (NR concentration 270 nM, RXRa partner concentration 90 nM)
Outline: as §1

[5] = test system: LXRb homodimer (NR concentration 270 nM)
Outline: as §1

[6] = test system: PPARa:RXRa (NR concentration 270 nM, RXRa partner concentration 90 nM)
Outline: as §1

[7] = test system: PPARg:RXRa (NR concentration 180 nM, RXRa partner concentration 90 nM)
Outline: as §1

[8] = test system: PPARg:RXRa 270nM:90nM, anti-RXR (NR concentration 270 nM, RXRa partner concentration 90 nM)
Outline: as §1

[9] = test system: PPARg:RXRa 30nM:10nM, anti-RXR (NR concentration 30 nM, RXRa partner concentration 10 nM)
Outline: as §1

[10] = test system: PPARg:RXRa 90nM:30nM, anti-RXR (NR concentration 90 nM, RXRa partner concentration 30 nM)
Outline: as §1

[11] = test system: PPARg:RXRa DBDmut IVT, anti-RXR (DBD mutation: RXRa K156A/R161A, NR concentration 270 nM, RXRa partner concentration 90 nM)
Outline: as §1

[12] = test system: PPARg:RXRa IVT, anti-PPARg (NR concentration 270 nM, RXRa partner concentration 90 nM)
Outline: as §1

[13] = test system: PPARg DBDmut:RXRa IVT, anti-PPARg (DBD mutation: PPARg1 K132A/R137A, NR concentration 270 nM, RXRa partner concentration 90 nM)
Outline: as §1

[14] = test system: PPARg DBDmut IVT, anti-PPARg (DBD mutation: PPARg1 K132A/R137A, NR concentration 270 nM)
Outline: as §1

[15] = test system: PPARg homodimer (NR concentration 180 nM)
Outline: as §1

[16] = test system: PXR:RXRa (NR concentration 270 nM, RXRa partner concentration 90 nM)
Outline: as §1

[17] = test system: PXR homodimer (NR concentration 270 nM)
Outline: as §1

[18] = test system: RARa:RXR (NR concentration 270 nM, RXRa partner concentration 90 nM)
Outline: as §1

[19] = test system: RARa homodimer (NR concentration 270 nM)
Outline: as §1

[20] = test system: RARb:RXRa (NR concentration 270 nM, RXRa partner concentration 90 nM)
Outline: as §1

Sequence	PBM binding z-score [1]	PBM binding z-score [2]	PBM binding z-score [3]	PBM binding z-score [4]	PBM binding z-score [5]	PBM binding z-score [6]	PBM binding z-score [7]	PBM binding z-score [8]	PBM binding z-score [9]	PBM binding z-score [10]	PBM binding z-score [11]	PBM binding z-score [12]	PBM binding z-score [13]	PBM binding z-score [14]	PBM binding z-score [15]	PBM binding z-score [16]	PBM binding z-score [17]	PBM binding z-score [18]	PBM binding z-score [19]	PBM binding z-score [20]
ACAGACAGGTGACGAAGGTAACTCAGGCTATCAT	-0.34	-0.14	-0.233	-0.231	-0.858	0.582	0.955	0.489	-0.242	0.424	0.762	1.19	0.0336	-0.57	-0.168	-0.208	-0.237	0.144	0.0267	0.637
TCTCGTAGATCAAGCAGGTTAAGAAAGCCTGAGT	-0.462	-0.196	-0.257	-0.0905	-1.19	0.4	-0.54	0.861	2.47	1.83	1.63	-0.598	-0.611	-0.106	-0.511	0.225	-0.267	0.111	-0.712	-0.255
TAGCCTAGATCATTGGGCCAGTATAGTACGCATC	-0.685	-0.948	-0.567	-0.649	-0.658	-0.513	0.37	-0.537	-0.101	-0.125	0.771	0.88	0.335	-0.32	-0.814	-0.775	-0.695	-0.564	-0.292	-1.15
GGAACAAGGGCAAGTTGATAGCAGAGTTTGATGG	0.62	0.417	0.0737	0.264	-0.0748	0.929	1.04	0.726	0.251	0.632	2.92	1.97	-0.205	-0.563	0.831	0.589	1.08	0.364	0.91	2.71
GCTAGTCGGTCAGTAAAAGGTCACACACCGGTCG	4.06	4.97	5.34	4.32	0.747	4.67	3.19	4.83	2.43	4.01	2.63	3.74	0.159	0.0206	4.9	5.25	1.05	6.26	2.14	4.65
ATATGTAGGTTAGCCGGGGTCATTCAGACTAGGC	5.13	5.67	3.14	4.72	0.687	5.6	6.59	5.96	3.47	5.29	7.11	6.89	1.14	1.79	2.77	6.72	4.32	6.2	0.664	3.31
TAGCCTAGGTCATGGGCCAGTATCCCACGCGAAC	4.49	3.17	0.378	2.29	-0.295	4.04	3.88	3.41	0.754	2.6	1.1	3.14	0.396	-0.233	1.33	1.43	-0.353	2.55	-0.117	3.74
CCGACTGGGGCAGAAGGTTACCATAAGCCAGCCC	-0.0856	1.46	-0.41	0.494	-1.21	1.43	1.92	3.09	0.815	2.15	1.61	1.92	-0.993	-1.69	0.826	0.166	0.188	0.736	-0.0153	1.25
TAGCCTACGTCAGATCGGGCCAGTATACGCTATA	-0.48	-0.971	-0.851	-1.01	-0.669	-0.78	0.214	-0.86	-0.34	-0.771	-1.07	-0.466	-1.21	0.256	-1.51	-0.718	-1.22	-0.618	-1.02	-0.507
TCATATAGGTAAATGGTAGGTGAAAGTCCGATCT	1.34	1.54	0.813	1.26	0.456	1.8	1.39	3.17	3.85	3.74	4.03	3.04	0.629	0.943	1.37	0.974	0.669	1.43	1.61	0.698
GCGACAGGGGCATCAGCAGGTTACCATAACTTAA	0.0406	0.297	-0.329	1.42	-0.683	1.33	0.386	0.0152	-0.411	-0.547	0.0717	-0.102	-1.02	-1.18	0.4	0.643	0.0793	1.08	-0.68	1.27
GGAACGAGGGCATTCGAGTTGATAGCGTGGCGAT	1.41	1.5	-0.572	-0.00424	-0.698	1.35	0.634	0.67	-0.488	0.214	3.44	2.02	-0.574	-0.961	0.0421	3.71	1.79	0.221	-0.388	1.85
ACTAATAGTTGAGACGAGGGCAACCGATAGGTTG	0.996	0.527	-0.147	0.288	0.0115	0.669	0.841	-0.0729	0.0984	0.103	-0.206	0.29	-0.296	0.434	-0.0381	2.33	0.121	1.08	-0.0731	1.34
CCGACTTGGGCAGAAAGGTTACCATACCATCCGG	0.0234	0.228	-0.275	0.646	-1.09	1.44	1.06	1.64	0.23	0.892	-0.147	-0.369	-0.764	-1.15	0.811	0.592	-0.331	1.16	-0.0756	1.12
ATACCAAGGTGATCGTGAGGTCGGTGATACTAAC	0.882	0.302	0.1	0.211	-0.161	0.78	0.426	-0.213	-0.123	-0.222	0.199	1.12	-0.398	0.469	0.85	0.944	0.32	0.998	0.866	1.11
